Each structure is given as a SMILES string. Calls of active or inactive are those of the source.

Sequence of Albumin (Bos taurus) (P02769 whole entry, looked up): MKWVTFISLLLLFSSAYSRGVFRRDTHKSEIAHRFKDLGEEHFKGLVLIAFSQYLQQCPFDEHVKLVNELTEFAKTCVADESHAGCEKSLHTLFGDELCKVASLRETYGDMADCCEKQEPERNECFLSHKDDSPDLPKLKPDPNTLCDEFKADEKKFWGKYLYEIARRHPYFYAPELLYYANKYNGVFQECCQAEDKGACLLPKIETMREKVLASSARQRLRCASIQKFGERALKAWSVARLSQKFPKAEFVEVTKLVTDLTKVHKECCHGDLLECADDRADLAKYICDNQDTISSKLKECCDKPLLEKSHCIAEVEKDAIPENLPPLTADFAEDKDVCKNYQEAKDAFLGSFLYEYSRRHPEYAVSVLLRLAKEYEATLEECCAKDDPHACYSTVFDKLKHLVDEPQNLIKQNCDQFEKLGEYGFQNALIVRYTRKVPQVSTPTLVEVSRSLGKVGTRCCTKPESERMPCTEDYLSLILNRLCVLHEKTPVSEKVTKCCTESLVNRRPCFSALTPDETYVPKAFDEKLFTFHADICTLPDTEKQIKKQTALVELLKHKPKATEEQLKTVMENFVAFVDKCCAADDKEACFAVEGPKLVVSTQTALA

The first test addresses Albumin (Bos taurus) (UniProt P02769). The test can be described thus: compounds binding labelled BSA control protein – biochemical, small-molecule microarray, Alexa647 label, 635/667 nm fluorescence, artefact control for SMM control protein annotation, profiling panel (AID 1118).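 Note: score merges 667 nm emission intensity and signal-to-noise per printed compound spot.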 As to conditions: BSA-A647 binding, fluorescence 635 nm, higher = more signal.
In turn, `CC(C)(C)OC(=O)CC[C@]1(C(=O)N2CCCCC2)N=C(c2ccc(OCCCO)cc2)O[C@H]1c1ccccc1` came in with a composite z-score of 0.806. The same measure, in the same setting: for `CC(=O)NCCCC[C@@H]1NC(=O)[C@@H]2C[C@H](C(=O)NCCCCCNC(=O)CS)[C@H](c3ccc(O)cc3)N2C1=O` the value was -0.0591; for `C=CCC(OC(C)=O)[C@@H]1[C@@H](N(Cc2ccc(-c3cccc(C(F)(F)F)c3)o2)C(=O)Cc2ccc(F)cc2)c2cc(OCCCO)ccc2N1C(=O)c1ccc(-c2ccccc2)cc1` (stereo partly drawn), -0.701. `CO[C@]12C=C(Br)[C@@H](C[C@@H]1c1ccccc1)[C@@]1(CO1)C2=O` had a composite z-score of 0.139. For `COCCOC(=O)N1C(=O)[C@@]2(c3cc(C#CCC(C(=O)OC)C(=O)OC)ccc31)[C@H](c1ccccc1OCCO)N1[C@H](c3ccccc3)[C@H](c3ccccc3)OC(=O)[C@H]1[C@@H]2C(=O)N1CCCCCCC1`, the composite z-score was -0.0742.

On to `CCOC(=O)C1=CC[C@@H](c2ccccc2)N(S(=O)(=O)c2ccc(C)cc2)[C@H]1C`, for which the composite z-score came out at 0.972. On to `O=C1c2ccccc2[C@](Cc2ccccc2I)(C(=O)NCC(F)(F)F)[C@H](c2ccc(CO)cc2)N1Cc1ccccc1C(F)(F)F`, for which the composite z-score stood at 0.89.

Tested on in another test: not listed separately
As to the kind of experiment: probe aXIP binding to arrayed compounds – biochemical, NeuroSMM set, 635/667 nm fluorescence, primary screen (AID 1119).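 Note: probe is the protein aXip251-270 applied at 1 µg/mL to compound-printed slides; binding of probe to printed compounds measured as 667 nm fluorescence plus signal to noise.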 The settings on record: small-molecule microarray, higher = more signal, called active from +8 up or from −8 down.
With `CCCC=C(CCC)[C@@H](NS(=O)(=O)c1ccc(-c2ccccc2)cc1)c1ccc(C(=O)OC)cc1`, the composite Z-score is -0.682 (inactive). The same measure, in the same setting: under `COc1ccc([Si](C)(C)[C@@H]2[C@@H](CC(=O)N(CCO)Cc3ccccc3)O[C@]3(C(=O)N(Cc4cccc(N5CCC5=O)c4)c4ccccc43)[C@H]2C)cc1` stands 0.0923 (inactive); under `CCC1=C2CN(Cc3ccccc3Br)[C@@H]([C@@H](O)Cc3ccccc3)C2C=CCC1` (stereo partly drawn), 1.22 (inactive). Same read-out and setting: under `CO[C@H]1COC(=O)[C@H](C)COC(=O)[C@H](Cc2ccccc2)NC(=O)CC=C[C@H]1C` stands 0.72 (inactive). In the case of `Cc1ccc(S[C@]2(C(=O)NC3CC3)CC(=O)N(Cc3cc(C(F)(F)F)cc(C(F)(F)F)c3)[C@@H]2c2ccc(CO)cc2)cc1`, the composite Z-score is -0.421 (inactive). In the case of `CCCC[C@@H]1C[C@H]1[C@@H](NC(=O)c1cccs1)c1ccc(Cl)cc1`, the composite Z-score was 2.33 (inactive).

Consider `COC(=O)C(CC#Cc1ccc2c(c1)[C@]1(C(=O)N2)[C@H](C(=O)N2CCCCCCC2)[C@H]2C(=O)O[C@H](c3ccccc3)[C@H](c3ccccc3)N2[C@@H]1c1ccc(O)cc1)C(=O)OC`, for which the composite Z-score was 0.448 (inactive). Consider `CC(C)N1CC=CC23O[C@@H]4/C=C\CCCOC(=O)C4[C@H]2C(=O)N(CCO)[C@@H]3C1=O` (stereo partly drawn), for which the composite Z-score was 1.95 (inactive).

`O=C1O[C@H](c2ccccc2)[C@H](c2ccccc2)N2[C@H]1[C@@H](C(=O)NC[C@H](O)c1ccccc1)[C@]1(C(=O)Nc3ccc(C#CC4=CCCCC4)cc31)[C@H]2c1ccc(OCCO)cc1`: the composite Z-score is 0.318 (inactive). For the compound `Cc1ccc(S[C@]2(C(=O)NC(C)C)CC(=O)N(C3Cc4ccccc4C3)[C@@H]2c2ccc(CO)cc2)cc1`, the composite Z-score was 0.52 (inactive). In the case of `Cc1ccc(S[C@]2(C(=O)NCCCN(C)C)CC(=O)N(Cc3ccccc3)[C@@H]2c2ccc(CO)cc2I)cc1`, the composite Z-score was 0.35 (inactive). Regarding `COc1ccc([C@H]2C[C@H]3C(Br)=C[C@]2(OC)C(=O)[C@]32CO2)cc1`, the composite Z-score is -0.145 (inactive).

As for `COC(=O)[C@H]1[C@@H]2COc3ccccc3[C@H]2N[C@H]1C(=O)OC`, the composite Z-score is 0.0807 (inactive). The same measure, in the same setting: under `C=CC[C@]1(C(N)=O)N=C(c2ccc(OCCCO)cc2)O[C@H]1c1ccccc1CN=[N+]=[N-]` stands 0.221 (inactive); under `CC(C)[Si](OCC[C@H]1O[C@]2(C(=O)N(Cc3ccccc3)c3ccccc32)[C@@H](C)[C@@H]1[Si](C)(C)O)(C(C)C)C(C)C`, -0.0745 (inactive); under `CC(C)[Si](OCCCNS(=O)(=O)c1ccc(Br)cc1)(C(C)C)C(C)C`, -0.495 (inactive). On the same count and under the same terms, for `C=CCOC(=O)[C@@H]1[C@H]2C(=O)O[C@H](c3ccccc3)[C@H](c3ccccc3)N2[C@H](c2ccc(OCCOC(=O)[C@H]3C[C@H]4C(=O)N[C@@H](CCCCNC(C)=O)C(=O)N4[C@H]3c3ccc(O)cc3)cc2)[C@@]12C(=O)Nc1ccc(I)cc12` the value was 0.396 (inactive); for `C[C@]1(C(=O)NCCN2CCOCC2)c2ccccc2C(=O)N(Cc2ccccc2)[C@H]1c1ccc(CO)cc1`, -0.61 (inactive); for `C=CCN(C(=O)C1N(c2ccc(CCO)cc2)C(=O)C2C(C(=O)O)C3C=CC21O3)C(C)(C)C` (stereo not drawn), -0.12 (inactive).

For the compound `CCOC(=O)C[C@H]1[C@H](OC(=O)Cc2ccc3c(c2)OCO3)[C@@H](NC(=O)c2ccc3ccccc3c2)c2cc(OCCCO)ccc2N1C(=O)Cc1ccc(OC)cc1`, the composite Z-score is 0.563 (inactive). Still for that read-out and setting: for `COc1ccc([Si](C)(C)[C@H]2[C@H](CCO)O[C@@]3(C(=O)N(Cc4ccc(N5CCCCC5=O)cc4)c4ccccc43)[C@@H]2C)cc1` the value was -0.247 (inactive). Take `COc1cc(CO)cc(I)c1O[C@H]1C=C(C(=O)NCCO)C[C@@H](N(CC2CCCCC2)C(=O)c2cc3ccccc3oc2=O)[C@@H]1O`: the composite Z-score is 0.577 (inactive). `COC(=O)C1=CC(c2ccc(CO)cc2)=CC(C2CC2)N(Cc2sc3ccccc3c2Cl)C=C1C(=O)OC` (stereo not drawn): the composite Z-score was 0.152 (inactive). Same read-out and setting: under `CSCC[C@@H]1NC(=O)CC=C[C@@H](C)COC(=O)[C@H](CCSC)NC(=O)CC=C[C@@H](C)COC1=O` stands 0.559 (inactive). On the same count and under the same terms, under `COC(=O)[C@@]1(Cc2ccc(OC)cc2)[C@H]2c3cc(C(=O)N(C)C)n(CCc4ccc(OC)c(Br)c4)c3C[C@H]2CN1C(=O)c1ccccc1` stands -0.665 (inactive); under `COCC(=C=CC[C@H](O)c1ccc(OCCO)cc1)C[C@H](O)c1ccccn1`, 1.14 (inactive). Same read-out and setting: under `O=C(NCc1ccccc1)[C@@]1(Cc2ccccc2)COC(c2ccc(OCCCO)cc2)=N1` stands -0.179 (inactive); under `CO[C@@H]1COC(=O)[C@H](C)NC(=O)CC=C[C@@H](C)[C@H](OC)COC(=O)[C@H](C)NC(=O)CC=C[C@H]1C`, 0.137 (inactive); under `CCCC=C(CCC)[C@@H](NS(=O)(=O)c1ccc(C(F)(F)F)cc1)c1ccc(-c2ccccc2)cc1`, -0.118 (inactive). For the compound `CC(C)(C)OC(=O)CC[C@]1(C(=O)N2CCCCC2)N=C(c2ccc(OCCCO)cc2)O[C@H]1c1ccccc1`, the composite Z-score was -0.0084 (inactive).

Take `CC(=O)NCCCC[C@@H]1NC(=O)[C@@H]2C[C@H](C(=O)NCCCCCNC(=O)CS)[C@H](c3ccc(O)cc3)N2C1=O`: the composite Z-score is 1.43 (inactive). Same read-out and setting: under `C=CCC(OC(C)=O)[C@@H]1[C@@H](N(Cc2ccc(-c3cccc(C(F)(F)F)c3)o2)C(=O)Cc2ccc(F)cc2)c2cc(OCCCO)ccc2N1C(=O)c1ccc(-c2ccccc2)cc1` (stereo partly drawn) stands -0.014 (inactive); under `CO[C@]12C=C(Br)[C@@H](C[C@@H]1c1ccccc1)[C@@]1(CO1)C2=O`, -0.0467 (inactive). With `COCCOC(=O)N1C(=O)[C@@]2(c3cc(C#CCC(C(=O)OC)C(=O)OC)ccc31)[C@H](c1ccccc1OCCO)N1[C@H](c3ccccc3)[C@H](c3ccccc3)OC(=O)[C@H]1[C@@H]2C(=O)N1CCCCCCC1`, the composite Z-score is 2.67 (inactive). Same read-out and setting: for `CCOC(=O)C1=CC[C@@H](c2ccccc2)N(S(=O)(=O)c2ccc(C)cc2)[C@H]1C` the value was 0.102 (inactive); for `O=C1c2ccccc2[C@](Cc2ccccc2I)(C(=O)NCC(F)(F)F)[C@H](c2ccc(CO)cc2)N1Cc1ccccc1C(F)(F)F`, 0.34 (inactive).
